Experiment [1] can be described thus: binders of probe aFSTL3 on microarray, primary screen, stem cell growth factor project, biochemical, small-molecule microarray, fluorescence 635/667 (AID 1064).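 Further: measures binding of the biotinylated anti-FSTL3 antibody to printed compounds.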 The note with it: higher = more signal.
Experiment [2] in a line: binders from COS7 lysate, DM2A8 probe, primary screen, torsin A project, cell lysate, small-molecule microarray, fluorescence 635/667 (AID 1065). Conditions: higher = more signal, COS7 lysate expressing mutant human TOR1A.
A short description of experiment [3]: binders of probe aFGF2 on microarray, primary screen, stem cell growth factor project, biochemical, small-molecule microarray, fluorescence 635/667 (AID 1067).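 Further: measures binding of biotinylated aFGF2 protein to printed compounds on slides; z-score merges feature fluorescence and signal-to-noise across triplicate slides.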 Conditions: higher = more signal.
Experiment [4] is described as follows: binders of probe aFGF10 on microarray, primary screen, stem cell growth factor project, biochemical, small-molecule microarray, fluorescence 635/667 (AID 1071).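 Further: score merges 667 nm spot intensity and signal to noise from triplicate slides.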 Conditions: higher = more signal.
Experiment [5] concerns the target Neurogenic locus notch homolog protein 2 (Homo sapiens) (UniProt Q04721). The experiment is described as follows: Notch2 binders on small-molecule microarrays, primary screen, biochemical, small-molecule microarray, 635 nm fluorescence, stem cell growth factors (AID 1073). Conditions: Notch2 binding, higher = more signal.
The target in experiment [6] is Pro-neuregulin-1, membrane-bound isoform (Homo sapiens) (UniProt Q02297). The experiment is described as follows: NRG1 binders on small-molecule microarrays, primary screen, psychiatric disease protein project, biochemical, small-molecule microarray, fluorescence 635/667 (AID 1075).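 Further: score combines 667 nm spot fluorescence with signal to noise.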 The note with it: NRG1 binding, 635 nm fluorescence, higher = more signal.
Experiment [7] concerns Neuregulin-1 EGF-like domain. The experiment in a line: binders of neuregulin-1 EGF-like domain, primary screen, biochemical, small-molecule microarray, 635 nm fluorescence (AID 1081).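 Further: binding of the protein to compounds printed on small-molecule microarray slides.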 The note with it: small-molecule microarray binding, higher = more signal.
The nature of experiment [8]: FRG1 promoter luciferase signal modulators, primary screen, FRG1 inhibition for FSHD, cell-based, C2C12 myotubes, firefly/Renilla luciferase, luminescence (AID 1084). Conditions: higher = more signal, called active from +8 up or from −8 down.
Experiment [9] in a line: binders of probe aFST on microarray, primary screen, stem cell growth factor project, biochemical, small-molecule microarray, fluorescence 635/667 (AID 1086).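 Further: score merges 667 nm fluorescence with signal-to-noise of each printed compound spot.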 The note with it: higher = more signal.
A short description of experiment [10]: binders of probe aHhip on microarray, primary screen, stem cell growth factor project, biochemical, small-molecule microarray, fluorescence 635/667 (AID 1087).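 Further: score merges spot fluorescence at 667nm with spot signal to noise ratio.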 The note with it: higher = more signal.

Active and inactive are the calls of the source.

Sequence of Pro-neuregulin-1, membrane-bound isoform (Homo sapiens) (Q02297 whole entry, looked up, the tested form may be a part, canonical isoform): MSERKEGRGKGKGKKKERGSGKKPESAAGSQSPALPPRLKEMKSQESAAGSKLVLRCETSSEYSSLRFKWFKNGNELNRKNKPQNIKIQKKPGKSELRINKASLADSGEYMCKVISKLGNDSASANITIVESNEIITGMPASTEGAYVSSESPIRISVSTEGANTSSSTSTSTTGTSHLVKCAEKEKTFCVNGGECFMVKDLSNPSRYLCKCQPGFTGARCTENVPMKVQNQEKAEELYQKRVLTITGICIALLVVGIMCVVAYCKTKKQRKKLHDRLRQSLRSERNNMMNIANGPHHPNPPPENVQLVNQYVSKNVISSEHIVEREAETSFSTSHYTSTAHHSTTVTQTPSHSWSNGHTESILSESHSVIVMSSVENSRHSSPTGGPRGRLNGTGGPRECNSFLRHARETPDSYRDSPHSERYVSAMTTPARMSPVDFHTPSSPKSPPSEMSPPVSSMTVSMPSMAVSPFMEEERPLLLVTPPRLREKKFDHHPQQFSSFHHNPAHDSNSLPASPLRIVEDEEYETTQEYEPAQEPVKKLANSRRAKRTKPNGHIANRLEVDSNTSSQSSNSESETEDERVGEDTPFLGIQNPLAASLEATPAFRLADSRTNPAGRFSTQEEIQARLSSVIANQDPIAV
Sequence of Neurogenic locus notch homolog protein 2 (Homo sapiens) (Q04721 whole entry, looked up, canonical isoform): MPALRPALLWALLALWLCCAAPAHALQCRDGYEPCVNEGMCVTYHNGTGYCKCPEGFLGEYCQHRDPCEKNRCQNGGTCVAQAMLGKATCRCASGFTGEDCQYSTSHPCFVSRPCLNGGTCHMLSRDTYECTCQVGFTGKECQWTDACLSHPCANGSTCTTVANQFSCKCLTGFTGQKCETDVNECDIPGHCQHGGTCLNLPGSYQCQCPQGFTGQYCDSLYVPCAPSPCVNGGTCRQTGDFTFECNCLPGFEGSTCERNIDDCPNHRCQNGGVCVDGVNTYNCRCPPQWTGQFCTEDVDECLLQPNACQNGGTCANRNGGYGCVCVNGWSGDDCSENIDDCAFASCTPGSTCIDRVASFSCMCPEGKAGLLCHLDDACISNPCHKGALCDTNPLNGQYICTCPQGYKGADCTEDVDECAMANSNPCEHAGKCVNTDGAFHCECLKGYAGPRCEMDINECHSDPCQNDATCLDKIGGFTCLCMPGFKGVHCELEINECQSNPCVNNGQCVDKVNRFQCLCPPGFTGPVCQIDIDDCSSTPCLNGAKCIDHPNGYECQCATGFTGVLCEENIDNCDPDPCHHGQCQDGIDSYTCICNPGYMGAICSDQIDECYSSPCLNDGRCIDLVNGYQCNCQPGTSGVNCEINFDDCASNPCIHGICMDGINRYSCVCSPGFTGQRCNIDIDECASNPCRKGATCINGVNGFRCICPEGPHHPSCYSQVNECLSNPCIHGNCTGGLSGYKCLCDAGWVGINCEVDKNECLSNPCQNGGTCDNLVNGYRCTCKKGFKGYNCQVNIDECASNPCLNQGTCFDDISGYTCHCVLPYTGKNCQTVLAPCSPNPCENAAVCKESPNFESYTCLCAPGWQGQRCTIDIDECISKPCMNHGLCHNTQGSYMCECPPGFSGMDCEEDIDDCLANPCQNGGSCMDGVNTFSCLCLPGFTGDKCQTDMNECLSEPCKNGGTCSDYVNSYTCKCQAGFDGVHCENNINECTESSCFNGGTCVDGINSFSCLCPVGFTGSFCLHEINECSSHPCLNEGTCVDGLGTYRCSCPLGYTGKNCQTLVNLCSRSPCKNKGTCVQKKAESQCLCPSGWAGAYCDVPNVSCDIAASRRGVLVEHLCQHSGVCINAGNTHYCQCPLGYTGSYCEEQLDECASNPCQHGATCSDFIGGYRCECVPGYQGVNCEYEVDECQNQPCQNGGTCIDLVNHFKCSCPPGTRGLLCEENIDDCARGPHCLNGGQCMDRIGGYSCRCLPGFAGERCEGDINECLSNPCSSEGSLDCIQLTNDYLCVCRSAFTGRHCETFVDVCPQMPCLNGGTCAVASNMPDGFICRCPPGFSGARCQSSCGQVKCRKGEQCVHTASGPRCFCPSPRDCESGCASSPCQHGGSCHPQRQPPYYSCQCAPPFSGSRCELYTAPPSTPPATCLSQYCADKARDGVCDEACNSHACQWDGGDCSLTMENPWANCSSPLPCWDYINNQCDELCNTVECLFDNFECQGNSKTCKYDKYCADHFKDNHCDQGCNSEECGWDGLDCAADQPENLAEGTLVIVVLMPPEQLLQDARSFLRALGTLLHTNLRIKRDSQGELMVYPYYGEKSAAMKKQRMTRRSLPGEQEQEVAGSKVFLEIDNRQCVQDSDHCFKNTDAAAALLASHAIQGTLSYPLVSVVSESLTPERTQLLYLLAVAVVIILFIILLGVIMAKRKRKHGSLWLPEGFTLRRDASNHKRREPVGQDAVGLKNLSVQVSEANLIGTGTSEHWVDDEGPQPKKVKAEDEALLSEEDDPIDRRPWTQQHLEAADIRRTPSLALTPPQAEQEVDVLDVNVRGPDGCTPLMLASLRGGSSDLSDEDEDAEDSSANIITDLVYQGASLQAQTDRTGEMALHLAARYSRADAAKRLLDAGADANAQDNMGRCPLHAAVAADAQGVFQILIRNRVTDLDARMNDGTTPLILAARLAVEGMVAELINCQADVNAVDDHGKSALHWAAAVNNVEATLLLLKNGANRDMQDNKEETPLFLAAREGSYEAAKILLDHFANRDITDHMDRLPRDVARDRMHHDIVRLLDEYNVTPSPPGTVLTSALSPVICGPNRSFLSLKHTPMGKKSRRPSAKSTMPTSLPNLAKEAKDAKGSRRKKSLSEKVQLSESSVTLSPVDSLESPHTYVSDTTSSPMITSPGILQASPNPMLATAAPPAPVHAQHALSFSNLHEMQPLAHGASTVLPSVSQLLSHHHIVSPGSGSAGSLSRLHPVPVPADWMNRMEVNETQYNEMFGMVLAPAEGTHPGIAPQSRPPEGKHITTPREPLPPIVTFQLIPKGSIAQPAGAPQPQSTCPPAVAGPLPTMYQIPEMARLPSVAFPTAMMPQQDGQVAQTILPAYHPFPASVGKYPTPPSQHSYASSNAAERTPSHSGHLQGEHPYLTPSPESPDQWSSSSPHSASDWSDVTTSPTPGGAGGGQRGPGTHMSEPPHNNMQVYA

As to `COC(=O)C(CC#Cc1ccc2c(c1)[C@]1(C(=O)N2)[C@H](C(=O)N2CCN(c3ncccn3)CC2)[C@H]2C(=O)O[C@H](c3ccccc3)[C@H](c3ccccc3)N2[C@@H]1c1ccc(OCCO)cc1)C(=O)OC`, the composite z-score in experiment [1] was -0.448; in [2], 1.21; in experiment [3] it was -0.0768; in [4] it was 0.554; in experiment [5], 1.16; in [6], 1.67. The composite z-score was 1.26 in [7], 0.38 in experiment [9] and -0.0296 in experiment [10]. For the same molecule, the z-score in experiment [8] was 1.97 (inactive).

Consider `Cc1cc(C)c(C(O)C2C=CC3C(=O)N(c4ccccc4)C(=O)C3N2Nc2ccc(C(C)C)cc2)c(C)c1` (stereo not given), for which the composite z-score in experiment [1] was determined as 0.224; in [2], 0.243; in experiment [3] it was 0.172; in [4], 0.941; in [5] it was 1.66; in experiment [6] it was 1.91. Moreover, the composite z-score amounted to 1.25 in [7], 1.37 in [9] and 0.128 in experiment [10]. Moreover, in experiment [8], the z-score is 1.44 (inactive).

For `O=C1O[C@H](c2ccccc2)[C@H](c2ccccc2)N2[C@H]1[C@@H](C(=O)Nc1nc3ccccc3s1)[C@]1(C(=O)Nc3ccc(C#CC4(O)CCCCCC4)cc31)[C@H]2c1ccccc1OCCO`, the composite z-score is -0.411 in [1]; 0.0728 in [2]; -0.048 in experiment [3]; 1.05 in experiment [4]; 1.23 in experiment [5]; 0.77 in experiment [6]. Further, the values for the composite z-score in experiment [7], in experiment [9] and in experiment [10] were 1.07, 0.492 and -0.0994, respectively. For the same molecule, the z-score in experiment [8] is 0.435 (inactive).

As for `C#CCN([C@@H](Cc1ccc(O)cc1)C(=O)OC)[C@@H](/C=C/C1CC1)[C@H](O)Cc1ccccc1`, the composite z-score is 0.164 in experiment [1]; -0.112 in [2]; -0.0732 in [3]; -0.37 in [4]; -0.791 in experiment [5]; -0.737 in experiment [6]. The results for the composite z-score in experiment [7], in [9] and in [10] were 0.356, -0.09 and -0.337, respectively. Moreover, in [8], the z-score is -3.55 (inactive).

With `COc1ccccc1CN1C(=O)c2ccccc2[C@@]2(Cc3ccccc3N(CC(F)(F)F)C2=O)[C@@H]1c1ccc(CO)cc1`, the composite z-score was -0.951 in experiment [1]; 0.252 in experiment [2]; -0.226 in experiment [3]; -0.244 in experiment [4]; 0.166 in experiment [5]; -0.226 in experiment [6]. Besides, the composite z-score is 0.778 in experiment [7], -0.29 in experiment [9] and -0.403 in [10]. Further, the z-score in experiment [8] was -3.55 (inactive).

As for `[N-]=[N+]=Nc1ccccc1[C@H]1OC(c2ccc(OCCCO)cc2)=N[C@@]1(Cc1ccccc1)C(=O)N1CCCCC1`, the composite z-score in [1] was 0.308; in experiment [2], -0.182; in experiment [3], -0.0044; in experiment [4], 0.692; in experiment [5], 1.63; in experiment [6] it was 1.01. For the same molecule, the composite z-score is 1.32 in experiment [7], 0.763 in experiment [9] and -0.0994 in experiment [10]. Also, in [8], the z-score is -1.02 (inactive).

For the molecule `[N-]=[N+]=Nc1ccccc1C[C@]1(C(=O)N2CCOCC2)N=C(c2ccc(OCCCO)cc2)O[C@H]1c1ccccc1`, the composite z-score in experiment [1] stood at 0.747; in experiment [2], 1.49; in experiment [3], 0.17; in experiment [4] it was 0.983; in [5], 1.48; in experiment [6], 1.13. Further, the composite z-score in experiment [7] is 1.23; in experiment [9] it was 1.29; in experiment [10] it was 0.348. The z-score in experiment [8] was -1.62 (inactive).

With `C=CCOC(=O)[C@H]1[C@@H]2C(=O)O[C@@H](c3ccccc3)[C@@H](c3ccccc3)N2[C@@H](c2ccc(OCCOC(=O)[C@@H]3C[C@@H]4C(=O)N[C@@H](CCCCNC(C)=O)C(=O)N4[C@@H]3c3ccc(O)cc3)cc2)[C@]12C(=O)Nc1ccc(I)cc12`, the composite z-score in experiment [1] was -0.0041; in experiment [2], 0.689; in experiment [3] it was -0.0466; in [4], 0.892; in [5], 1.43; in experiment [6] it was 1.23. The composite z-score in [7] is 1.37; in experiment [9] it was 0.257; in [10], -0.323. In experiment [8], the z-score is -0.553 (inactive).

Regarding `CCCC[C@@H](O)C1=C(COc2ccccc2)C[C@H]2C(=O)N(C)C(=O)[C@H]2[C@H]1CO`, the composite z-score in experiment [1] was -0.417; in experiment [2], -0.33; in [3], -0.128; in [4], -0.167; in experiment [5] it was -0.23; in experiment [6], -0.665. The composite z-score in [7] was -0.609; in experiment [9], -0.346; in experiment [10], -0.261. Moreover, the z-score in [8] was -1.64 (inactive).

On to `O=C1OCCC=C[C@H]2OC34C=CCN(Cn5nnc6ccccc65)C(=O)[C@H]3N(CCCCCCO)C(=O)[C@@H]4C12` (stereo not given in full), for which the composite z-score in experiment [1] was 0.603; in experiment [2], 0.134; in experiment [3] it was -0.129; in experiment [4] it was -0.612; in experiment [5], -1.29; in [6], -0.207. Also, the composite z-score in experiment [7] was 1.11; in experiment [9], -0.564; in experiment [10] it was -0.134. Also, the z-score in experiment [8] was -0.229 (inactive).

As for `C=C(C)c1cc2c(c(CCCCCC)n1)[Si](C(C)C)(C(C)C)OC2`, the composite z-score was -0.392 in [1]; -1.42 in experiment [2]; -0.157 in experiment [3]; -1.05 in experiment [4]; -1.03 in experiment [5]; -0.792 in experiment [6]. Also, the composite z-score in experiment [7] is -1.02; in experiment [9] it was -0.437; in experiment [10] it was 0.0201. For the same molecule, the z-score in experiment [8] is -0.647 (inactive).

On to `COc1ccc([Si](C)(C)[C@@H]2[C@@H](CCn3cc([C@H](O)c4ccccc4)nn3)O[C@]3(C(=O)N(Cc4ccc(N5CCC5=O)cc4)c4ccccc43)[C@H]2C)cc1`, for which the composite z-score was 0.554 in experiment [1]; -0.163 in experiment [2]; -0.164 in experiment [3]; -0.127 in [4]; -0.564 in experiment [5]; 0.189 in [6]. For the same molecule, the composite z-score in experiment [7] is 0.142; in experiment [9], -0.201; in [10] it was -0.503. Moreover, the z-score in experiment [8] was -0.96 (inactive).

On to `Cc1ccc(S[C@]2(C(=O)O)CC(=O)N(Cc3ccccc3Cl)[C@@H]2c2ccc(CO)cc2I)cc1`, for which the composite z-score was 0.655 in [1]; 0.39 in [2]; 0.234 in experiment [3]; 0.107 in experiment [4]; -0.442 in experiment [5]; -0.0683 in experiment [6]. For the same molecule, the composite z-score in experiment [7] is 1.09; in experiment [9], 0.415; in experiment [10], -0.624. In [8], the z-score was 0.11 (inactive).

In the case of `COC(=O)c1cn(C[C@@H](Cc2ccccc2)NC(=O)N[C@H](CO)CCc2oc(C(C)=O)c(C(=O)OC)c2C(=O)OC)nn1`, the composite z-score was -0.695 in experiment [1]; 0.603 in [2]; -0.0602 in experiment [3]; 0.757 in experiment [4]; 0.5 in experiment [5]; 0.165 in experiment [6]. Further, the composite z-score was 1.21 in [7], 0.232 in experiment [9] and 0.0274 in experiment [10]. Further, the z-score in experiment [8] is -0.776 (inactive).

Values taken from PubChem BioAssay.
